Reference: PubChem BioAssay (NCATS)
Records with an inconclusive call do not appear. A call without a number means that no potency is given here. The source made the active and inactive calls. The call rests on the fitted dose curve; in most records, active means well fitted curve in the direction sought with a large enough effect; inconclusive means small, poorly fitted or top-dose-only effect, or another doubt; inactive means no such curve, though single readings can be large; an effect the other way counts as inactive or inconclusive.

system: not listed separately; test: Primary fluorescence-based thiol-reactive (MSTI) qHTS assay for identification of artifact compounds. (AID 1845221); conditions: MSTI thiol-reactivity probe, 1 h; series mostly up to 53.8 µM; further: nearly all actives have a fitted effect of over 65% in size; further: potency means the concentration at half of the fitted maximal effect
Method in brief: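 Thiol-reactive compounds detected by quenching of 4 uM MSTI fluorescence (525/598 nm) after 1 h room-temperature dark incubation in PBS pH 7.4, 2% DMSO. qHTS titration; percent inhibition Hill-fitted against Acetyl-MSTI/MSTI controls.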

| SMILES | Potency |
| --- | --- |
| Cc1ccccc1C(=O)Nc1ccc(C(=O)N2CCCC(O)c3cc(Cl)ccc32)c(C)c1 (stereo unspecified) | inactive |
| Cc1cncc2cccc(S(=O)(=O)N3CCCN(C(=O)CN)C[C@@H]3C)c12 | inactive |
| N[C@H]1CN(c2c(F)cc3c(=O)c(C(=O)O)cn(C4C[C@@H]4F)c3c2Cl)CC12CC2 (stereo partly specified) | inactive |
| Cn1cnc2c(F)c(Nc3ccc(Br)cc3F)c(C(=O)NOCCO)cc21 | inactive |
| COc1ccc(S(=O)(=O)Nc2cccnc2Nc2ccc(O)cc2)cc1 | 4.23 µM (active) |
| CC(C)(N)c1ccc(-c2nc3ccccc3nc2-c2ccccc2)cc1 | inactive |
| CCOC(=O)[C@@H](N)Cc1ccc(-c2cc(O[C@H](c3ccc(Cl)cc3-n3ccc(C)n3)C(F)(F)F)nc(N)n2)cc1 | inactive |
| Cc1ncc(-c2ccnc(Nc3ccc(S(C)(=O)=O)cc3)n2)n1C(C)C | inactive |
| CC(C)n1cnc2c(NCCc3ccc(O)cc3)nc(-c3csc4ccccc34)nc21 | inactive |
| O=C(Nc1ccc(Oc2ccnc3[nH]ccc23)c(F)c1)c1cccn(-c2ccc(F)cc2)c1=O | inactive |
| CC(C)C[C@H](NC(=O)[C@@H](NC(=O)c1cccc(-c2ccccc2)n1)[C@@H](C)O)B(O)O | inactive |
| Cn1cc(-c2ccc3ncc(Cc4ccc5ncccc5c4)n3n2)cn1 | inactive |

system: Nanoluciferase (engineered Oplophorus gracilirostris luciferase); test: Primary Nanoluciferase (NLuc) qHTS assay for identification of artifact compounds. (AID 1845222); conditions: NLuc-conditioned medium, Nano-Glo luminescence, 5 min; series mostly up to 54.1 µM;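 further: NLuc secreted into diluted conditioned medium of S16 cells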
Method in brief: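 qHTS format, against NLuc in S16 cell-conditioned medium. Nano-Glo substrate 1:100 was added after 15 min at room temperature. Luminescence was taken after a further 5 min.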

| SMILES | outcome |
| --- | --- |
| Cc1ccccc1C(=O)Nc1ccc(C(=O)N2CCCC(O)c3cc(Cl)ccc32)c(C)c1 (stereo unspecified) | inactive |
| Cc1cncc2cccc(S(=O)(=O)N3CCCN(C(=O)CN)C[C@@H]3C)c12 | inactive |
| N[C@H]1CN(c2c(F)cc3c(=O)c(C(=O)O)cn(C4C[C@@H]4F)c3c2Cl)CC12CC2 (stereo partly specified) | inactive |
| Cn1cnc2c(F)c(Nc3ccc(Br)cc3F)c(C(=O)NOCCO)cc21 | inactive |
| COc1ccc(S(=O)(=O)Nc2cccnc2Nc2ccc(O)cc2)cc1 | inactive |
| CC(C)(N)c1ccc(-c2nc3ccccc3nc2-c2ccccc2)cc1 | inactive |
| CCOC(=O)[C@@H](N)Cc1ccc(-c2cc(O[C@H](c3ccc(Cl)cc3-n3ccc(C)n3)C(F)(F)F)nc(N)n2)cc1 | inactive |
| c1cc(N[C@@H]2CCNC2)nc(-c2cnc3ccc(-c4cn[nH]c4)cn23)c1 | inactive |
| Cc1ncc(-c2ccnc(Nc3ccc(S(C)(=O)=O)cc3)n2)n1C(C)C | inactive |
| CC(C)n1cnc2c(NCCc3ccc(O)cc3)nc(-c3csc4ccccc34)nc21 | inactive |
| CCN(CC)Cc1ccc2cc(COC(=O)Nc3ccc(C(=O)NO)cc3)ccc2c1 | inactive |
| O=C(Nc1ccc(Oc2ccnc3[nH]ccc23)c(F)c1)c1cccn(-c2ccc(F)cc2)c1=O | inactive |
| CC(C)C[C@H](NC(=O)[C@@H](NC(=O)c1cccc(-c2ccccc2)n1)[C@@H](C)O)B(O)O | inactive |
| Cn1cc(-c2ccc3ncc(Cc4ccc5ncccc5c4)n3n2)cn1 | inactive |
